# Data as given in PubChem BioAssay.
# A number with no mark means an inactive call. No rule for the calls is given here.
# Target: Botulinum neurotoxin type A (Clostridium botulinum) (UniProt P0DPI0)
# Assay: BoNT/A light chain protease inhibitors, biochemical, multiplex microsphere flow cytometry, validation set (AID 588460)
# Conditions: at 10 µM, hits give high values
row,Structure (SMILES),inhibition
1,CC(C)C[C@H](NC(=O)[C@@H]1Cc2ccccc2CN1C(=O)OC(C)(C)C)C(=O)NCC1CCC(C(=O)O)CC1 (stereo partly specified),0.3%
2,Cc1nc(N)nc2c1CCCC2,1.2%
3,CC1(C)CC(=O)C2=C(C1)c1c(ccc3ccccc13)NC2c1ccco1 (stereo unspecified),1.1%
4,Cn1c([N+](=O)[O-])cnc1COC(N)=O,-0.6%
5,CCc1cc(=O)oc2cc(OCC=C(C)C)ccc12,0.5%
6,COc1cc2c(cc1OC)CN(Cc1ccc(C)s1)CC2,0.7%
7,COC(=O)c1cc(-c2c(C)oc3cc(OC)ccc3c2=O)c(C)o1,-2%
8,COc1ccccc1OCC(O)COC(N)=O (stereo unspecified),-1.3%
9,O=C(NCCC(c1ccccc1)c1ccco1)c1cccs1 (stereo unspecified),-2.7%
10,CC1(c2ccccc2)CC(C)(C)N2C(=O)C(=O)c3cccc1c32 (stereo unspecified),1.2%
11,NC[C@H]1O[C@H](O[C@H]2[C@H](O)[C@@H](O[C@H]3O[C@H](CO)[C@@H](O)[C@H](N)[C@H]3O)[C@H](N)C[C@@H]2N)[C@H](N)C[C@@H]1O,-1.1%
12,O=C(O)CCCCCCNC(=O)c1cncc(O)c1,0.2%
13,Cc1ccc2nc(N=C(N)N)nc(C)c2c1,-0.2%
14,COc1ccc2cc(CCC(C)=O)ccc2c1,0.4%
15,O=c1ccn([C@@H]2O[C@H](CO)[C@@H](O)[C@H]2O)c(=O)[nH]1,-0.2%
16,COC(=O)c1ccc(CC(=O)c2ccc(O)cc2O)o1,-0.8%
17,Cc1cn([C@H]2C[C@H](N=[N+]=[N-])[C@@H](CO)O2)c(=O)[nH]c1=O,0.2%
18,COc1ccc(C2CC(c3c(O)cc(C)oc3=O)=NCCS2)c(OC)c1 (stereo unspecified),2%
19,COc1ccc(-c2c(NC(=O)c3ccco3)n(C)c3ccccc3c2=O)cc1,0.4%
20,N/C(Cc1ccc(Cl)cc1Cl)=N\OC(=O)c1ccc(Br)o1,-2.5%
21,CN1CCCN(C(c2ccccc2)c2ccc(Cl)cc2)CC1 (stereo unspecified),-1.8%
22,CC(C)(C)C(=O)N1CCCC1C(=O)O (stereo unspecified),-1.2%

# Target: Lethal factor (Bacillus anthracis) (UniProt P15917)
# Assay: Lethal factor protease inhibitors, Bacillus anthracis, multiplex microsphere cleavage assay, validation set (AID 588461)
# Conditions: flow cytometry, at 10 µM, hits give high values
row,Structure (SMILES),inhibition
1,CC1CCCC(C)N1NC(=O)c1ccc(Cl)c(S(N)(=O)=O)c1 (stereo unspecified),5.8%
2,CC(=O)CCc1oc2ccccc2c1-c1ccccc1,-3.1%
3,C=C(C)COc1ccc(-c2nc(N)ncc2-c2ccc(OC)cc2)c(O)c1,-5.3%
4,CC(C)C[C@H](NC(=O)NC(C)C)C(=O)O,2.9%
5,NC(=O)c1ncn([C@@H]2O[C@H](CO)[C@@H](O)[C@H]2O)c1O,-13.3%
6,O=C(O)c1cccnc1,2.5%
7,CN(C)CCC(c1ccccc1)c1ccccn1 (stereo unspecified),2.6%
8,O=c1cc(-c2ccc3c(c2)OCCO3)oc2ccc(Cl)cc12,0.9%
9,COc1ccc2cc(C3(C)NC(=O)NC3=O)ccc2c1 (stereo unspecified),0.8%
10,Cn1cc(CN(CCO)Cc2cccs2)c(-c2cccc(Cl)c2)n1,-1.3%
11,O=C(N/N=C/c1ccc([N+](=O)[O-])o1)c1ccc(O)cc1,-11.9%
12,CN(C)CCOC(c1ccccc1)c1ccccc1 (tested in a mixture with another compound),-6.7%
13,CC(C)c1ccc2[nH]c3c(c2c1)CCCC3=O,-3.4%
14,O=C(CCc1c[nH]c2ccccc12)NCc1ccco1,5.8%
15,COCCCN1C(=O)C(=O)/C(=C(/O)c2ccc3c(c2)CC(C)O3)C1c1cccnc1 (stereo unspecified),3.5%
16,COC(=O)c1ccc2c(c1)C(=O)/C(=C/c1ccc(O)cc1)O2,-8.5%
17,N=C1C(c2ccccc2)=C(O)CN1CCCO,-5%
18,CC(C)C[C@H](NC(=O)[C@@H]1Cc2ccccc2CN1C(=O)OC(C)(C)C)C(=O)NCC1CCC(C(=O)O)CC1 (stereo partly specified),-3.6%
19,Cc1nc(N)nc2c1CCCC2,4.9%
20,CC1(C)CC(=O)C2=C(C1)c1c(ccc3ccccc13)NC2c1ccco1 (stereo unspecified),3.8%
21,Cn1c([N+](=O)[O-])cnc1COC(N)=O,-1.2%
22,CCc1cc(=O)oc2cc(OCC=C(C)C)ccc12,0.2%
23,COc1cc2c(cc1OC)CN(Cc1ccc(C)s1)CC2,-1.2%
24,COC(=O)c1cc(-c2c(C)oc3cc(OC)ccc3c2=O)c(C)o1,-6.6%
